Source: PubChem BioAssay AID624351 (Southern Research Specialized Biocontainment Screening …, 2012)
Values joined by “and” are separate entries in the source; they are usually repeats but may differ in a detail not shown here. Equal entries are not always repeated. The whole screen tested about 2,400 compounds, of which about 1,400 (58%) were called active.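 The calls were made as follows: active = inhibition of 30% or more at any tested dose; inconclusive = primary hits over the limit that were never retested; inactive = the rest.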 The set was probably picked from earlier hits. Some of the results follow.

Test: coupled detection enzyme interference, dose response, artefact control for MgcRacGAP inhibitor project, biochemical, coupled enzyme counter-screen (AID 624351);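 also: signal is the ADP detection kit reading of free GDP without any GAP enzyme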;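 as to inhibition: 0% = median positive control wells and 100% = median negative control wells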
Details: ADP Hunter coupled enzyme counter-screen, fluorescence, no MgcRacGAP; series mostly up to 80 µM; inhibition: at the top concentration

Compound | inhibition | IC50
COc1cc(/C=C/c2nc3ccccc3c(=O)n2-c2ccccc2O)ccc1O |  | 38.1 µM (active)
O=C1NC(=O)N(CCC2=CCCCC2)C(=O)/C1=C/c1ccc(O)cc1 | -1.03% (inactive) | 
COc1ccccc1CNCCc1cccc(Cl)c1 | 17.4% (inactive) | 
CCN(CCCl)c1cc(CN(C)C)cc(NC(=O)c2ccc(C(=O)Nc3cc(CN(C)C)cc(N(CC)CCCl)c3)cc2)c1 | 2.58% (inactive) | 
O=C(O)c1ccc(-n2c(O)c(/C=C3\C=Nc4ccccc43)c(=O)[nH]c2=O)cc1 | 4.69% (inactive) | 
COc1ccccc1-n1c(O)c(/C=C2\C=Nc3ccccc32)c(=O)[nH]c1=O | -3.18% (inactive) | 
O=C1NC(=O)C(=Cc2ccco2)C(=O)N1 | 1.13% (inactive) | 
CCN1CCN(CC(c2ccccc2)c2ccccc2)CC1 | 21.3% (inactive) | 
CCN(CC)c1ccc(/C=C2/C(=O)NC(=O)N(Cc3ccco3)C2=O)cc1 | -0.29% (inactive) | 
CN(C)c1ccc(/C=C/C=C/c2sc3ccccc3[n+]2C)cc1 |  | 70.2 µM (active)
CCc1ccc(N2C(=O)NC(=O)/C(=C\c3cc(C)n(-c4cc(C(=O)O)cc(C(=O)O)c4)c3C)C2=O)cc1 | -1.7% (inactive) | 
COc1ccccc1N1CCN(Cc2cccc(Br)c2)CC1 | 15.7% (inactive) | 
O=C(CNC1CCCC1)Nc1ccc(N2CCCCCC2)cc1 | 23.6% (inactive) | 
O=[N+]([O-])c1ccc2c(c1)Cc1cc(O)ccc1-2 |  | 24.5 µM (active)
CSc1ccc(CN2CCN(Cc3ccccc3Cl)CC2)cc1 | 23.1% (inactive) | 
Cc1ccccc1N1C(=O)NC(=O)/C(=C\c2cnn(-c3ccccc3)c2)C1=O | 0.64% (inactive) | 
Nc1ccc2c3c(cccc13)-c1ccccc1-2 |  | 55.5 µM (active)
COc1ccc(OC)c(N2C(=O)NC(=O)/C(=C/c3ccc([N+](=O)[O-])s3)C2=O)c1 | 4.62% (inactive) | 
O=C(COc1ccccc1)N1CCN(C2CCCC2)CC1 | 18.8% (inactive) | 
O=P1(c2ccccc2)Nc2ccccc2N1c1ccccc1 (centres undefined) |  | 29.5 µM (active)
COc1ccc(Br)cc1CNCCc1cccc(Cl)c1 | 18.7% (inactive) | 
O=C1NC(=O)C(=Cc2cccs2)C(=O)N1 | 1.78% (inactive) | 

Compound | inhibition | IC50
O=C(O)CCn1cc(C=C2C(=O)NC(=S)NC2=O)c(-c2ccccc2)n1 | -0.34% (inactive) | 
Brc1cccc(CNCCc2ccc3c(c2)OCO3)c1 | 15.8% (inactive) | 
O=C1NC(=O)N(c2ccccc2)C(=O)/C1=C/c1coc2ccc(O)cc2c1=O | 7.15% (inactive) | 
COc1ccc(N2CC2c2ccncc2)cc1 (centres undefined) | 15.4% (inactive) | 
CN(C)c1ccc(/C=C/c2cc[n+](C)c3ccccc23)cc1 |  | 47.2 µM (active) and 59.7 µM (active)
CC1CCCCN1Cc1cccnc1 (centres undefined) | 21.8% (inactive) | 
O=C1NC(=O)C(=Cc2coc3ccc(O)cc3c2=O)C(=O)N1 | 6.5% (inactive) | 
C=CCN1C(=O)NC(=O)/C(=C/C=C/c2ccccc2)C1=O | -1.77% (inactive) | 
COc1ccc(/C=C2/C(=O)NC(=O)N(c3ccc(C)c(C)c3)C2=O)cc1CN1C(=O)c2ccccc2C1=O | 3.7% (inactive) | 
O=C1NC(=S)N(c2ccccc2)C(=O)/C1=C/c1ccco1 | 0.33% (inactive) | 
Nc1ccc(-c2ccc(N)cc2)cc1 |  | 8 µM (active)
O=c1c2ccccc2nc(/C=C/c2ccc(O)cc2)n1-c1ccccc1O |  | 60.4 µM (active)
COc1cc(N2CCOCC2)ccc1/C=C1\C(=O)NC(=O)N(Cc2cccs2)C1=O | 4.76% (inactive) | 
O=C1NC(=O)N(c2ccc3c(c2)OCO3)C(=O)/C1=C\c1ccc(-c2ccccc2C(=O)O)o1 | 2.82% (inactive) | 
Cc1cc(/C=C2\C(=O)NC(=O)N(c3ccccc3F)C2=O)c(C)n1-c1cc(C(=O)O)cc(C(=O)O)c1 | -1.62% (inactive) | 
CCc1ccc(CNCCc2c[nH]c3ccccc23)cc1 | 14.5% (inactive) | 
O=P(Oc1ccc(-c2ccccc2)cc1)(N1CC1)N1CC1 | 12.6% (inactive) | 
CN(C)C1C(=O)C(C(N)=O)=C(O)C2(O)C(=O)C3=C(O)c4c(O)cccc4C(C)(O)C3C(O)C12 (centres undefined) | -11.3% (inactive) | 
Cc1ccc2c(C)c3ccc4ccccc4c3c[n+]2c1 | 17.8% (inactive) | 
O=C(COc1ccccc1)N1CCN(CC2CC3C=CC2C3)CC1 (centres undefined) | 10.5% (inactive) | 
Nc1ccc(Sc2ccc(N)cc2)cc1 |  | 10.4 µM (active)
O=C(Cc1ccccc1)N1CCN(Cc2ccc(F)cc2)CC1 | 18.8% (inactive) | 
